FadD28 binding = blocks FadD28 binding to the bisubstrate probe; 360,000 tested, 0.22% active; fluorescence polarization; inhibition, % at 12.5 µM; in the data active means inhibition above about 8.5%, passing the limit was not always enough; inconclusive means no clear call, values can overlap the other calls
Mtb bLac sens = beta-lactam sensitization of Mtb H37Rv; inhibition, % at 25 µM; 330,000 tested, 0.27% active; M. tuberculosis H37Rv growth with meropenem, percent inhibition; call rule not given here;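 further: growth measured after seven days incubation then overnight dye step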
Rv3671c inh = Rv3671c (M. tuberculosis) protease inhibition. 320,000 tested, 0.048% active. P9WHR9. inhibition, % at 5.96 µM; in the data active means inhibition above about 38%;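 further: extracellular domain of Rv3671c used as enzyme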
GDH-TPI counter = GDH-TPI coupled enzyme inhibition counter-screen. inhibition, % at 4.8 µM. AID 588335. GDH-TPI coupled enzyme counterscreen, NADH absorbance. 360,000 tested, 1.2% active; in the data active means inhibition above about 30%
Mtb FBA inh = inhibits M. tuberculosis FBA enzyme; 360,000 tested, 2.3% active; inhibition, % at 1 µM; AID 588726; P9WQA3; purified M. tuberculosis FBA, fluorescence read-out; in the data active means inhibition above about 27%
UGM FP inh = blocks M. tuberculosis UGM enzyme; inhibition, % at 10 µM; P9WIQ1; 320,000 tested, 0.06% active; purified UGM, fluorescence polarization probe displacement; in the data active means inhibition above about 10%, passing the limit was not always enough; inconclusive means no clear call, values can overlap the other calls
Target sequence (P9WIQ1 whole entry, looked up): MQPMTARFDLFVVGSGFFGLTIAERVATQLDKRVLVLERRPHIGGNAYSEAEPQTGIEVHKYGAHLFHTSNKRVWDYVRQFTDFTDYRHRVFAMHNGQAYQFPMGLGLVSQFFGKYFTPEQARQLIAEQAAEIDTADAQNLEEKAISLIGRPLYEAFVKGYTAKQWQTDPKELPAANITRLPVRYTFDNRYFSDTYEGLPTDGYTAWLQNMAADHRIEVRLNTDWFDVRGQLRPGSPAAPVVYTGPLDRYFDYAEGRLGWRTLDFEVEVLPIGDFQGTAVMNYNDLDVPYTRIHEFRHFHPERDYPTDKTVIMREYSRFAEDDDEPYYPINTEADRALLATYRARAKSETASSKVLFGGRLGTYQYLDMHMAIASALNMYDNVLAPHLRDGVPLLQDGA
Large screens that a line does not name were inactive; ! = a repeat was not active. Only some compounds are listed: those with a hit (about 3.7% of all), similar ones and a draw of the others.

CCOc1cc(/C=N/Nc2nc3ccccc3[nH]2)cc(Br)c1OCC(=O)N(C)C	GDH-TPI counter 34.0
O=Cc1cc(CCC(=O)O)ccc1O	none
O=c1c2[nH]c3ccc(F)cc3c2ncn1Cc1ccncc1	none
CN(C)c1ccc(/C=C/c2nnnn2-c2ccccc2)cc1	GDH-TPI counter 40.7
COc1cc(/C=N\Nc2nc3ccccc3[nH]2)cc(OC)c1OC	GDH-TPI counter 35.6
COc1ccc(C(=O)/C=C/NCc2ccc(C)cc2)cc1	GDH-TPI counter 44.1
COc1ccc(C(=O)c2ccc(OC)c(OC)c2)cc1OC	none
O=C(C(=O)c1ccc(O)c(O)c1)c1ccc(O)c(O)c1	GDH-TPI counter 78.4 (no result: Mtb bLac sens, Rv3671c inh, UGM FP inh)
C=C(C)CNC(=S)N/N=C/c1ccc(NC(C)=O)cc1	none
N#Cc1c(-c2ccc([N+](=O)[O-])cc2)nc2n(c1=O)CCS2	none
CN(Cc1ccccc1)C(=O)c1cccc(NC(=O)Cc2ccc(NC(=O)C3CCN(C(=O)C4CCCCC4)CC3)cc2)c1	none (no result: Mtb bLac sens, Rv3671c inh, UGM FP inh)
O=C1C(=O)N(c2ccc(O)cc2)C(c2ccccc2[N+](=O)[O-])/C1=C(\O)c1ccccc1 (stereo not drawn)	GDH-TPI counter 36
Cc1cccc(C)c1C(O)c1ncc(-c2ccccc2C(F)(F)F)[nH]1 (stereo not drawn)	none (no result: Mtb bLac sens, Rv3671c inh, UGM FP inh)
O=c1cc(CN2CCN(S(=O)(=O)c3ccc4c(c3)OCCO4)CC2)c2ccc(O)cc2o1	Mtb FBA inh 198.5
Cc1cccc(NC(=O)C2CCN(S(=O)(=O)c3c(C)noc3/C=C/c3ccco3)CC2)n1	none
Cc1cccc(N=NC(=S)NNc2cccc(C)c2)c1	Mtb FBA inh active (no result: Mtb bLac sens, Rv3671c inh, UGM FP inh)
Cc1cc(=O)n2[nH]c(C)c(-c3ccccc3)c2n1	none
CCOC(=O)c1c[nH]c2ccc3ccccc3c2c1=O	none
COc1ccc(NC(=S)NCc2ccccc2)c(OC)c1	none
CCCCCCCCCCCCCCC[C@@H](O)[C@@H](N)CO	FadD28 binding 48 (no result: Mtb bLac sens, Rv3671c inh, UGM FP inh)
N#Cc1nc(Cc2cccc3ccccc23)oc1NCCCn1ccnc1	none
O=C(CSc1nnc(CNc2ccc(Cl)cc2)o1)Nc1nc2c(s1)CCCC2	FadD28 binding 15
COc1cc(/C=C/c2ccc3cccc(O)c3n2)cc(OC)c1OC	FadD28 binding 13.3
CCc1cc(=O)oc2c3c(cc(OCC(=O)N[C@H](C(=O)O)[C@H](C)CC)c12)OC(C)(C)CC3	Mtb FBA inh active
COC(=O)CCc1c(C)c(C(=O)c2ccc(F)cc2)c2ccccn12	none
O=C(O)c1cc(O)c2c(c1)C(=O)c1cc(O)cc(O)c1C2=O	FadD28 binding 13
Cc1ccc(S(=O)(=O)N2CCOCC2)cc1NC(=O)CN(C)CC(=O)Nc1cccc(F)c1	none (no result: Mtb bLac sens, Rv3671c inh, UGM FP inh)
CC(C)(C)C(=O)Oc1ccc2cc(-c3ccc4ccccc4n3)c(=O)oc2c1	none
CC(OC(=O)Cc1c(F)cccc1Cl)C(=O)NC1CCCCC1C (stereo not drawn)	none
COc1cc(C2CC(c3ccccc3)=NN2c2ccccc2)ccc1OCC(=O)O (stereo not drawn)	Mtb FBA inh active
CCCN=C1N(CC)C[C@@H]2[C@@H]3C(=O)N(Cc4ccccc4)C(=O)[C@@H]3[C@](Cc3ccccc3)(C(=O)OC)N12	none (no result: Mtb bLac sens, Rv3671c inh, UGM FP inh)
CC(=O)C1=CCC(c2ccc(Cl)cc2)N(S(=O)(=O)c2ccccc2)C1 (stereo not drawn)	none (no result: Mtb bLac sens, Rv3671c inh, GDH-TPI counter, UGM FP inh)
O=C(O)c1ccc(N/N=C/c2ccc(F)c(F)c2)cc1	GDH-TPI counter 58.3
CCCN1CCN(CCCNC(=O)c2cc3c(=O)oc4ccc(C)cc4c3s2)CC1	none
COC(=O)c1ccc2nc(-c3ccco3)c(Cc3cccc(F)c3)n2c1	none (no result: Mtb bLac sens, Rv3671c inh, GDH-TPI counter, UGM FP inh)
COc1ccccc1/C=C(\NC(=O)c1ccc(OC)c(OC)c1)C(=O)Nc1ccc([N+](=O)[O-])cc1	GDH-TPI counter 35.6
COc1ccc(-c2nn(CCC#N)cc2C=C(C#N)C#N)cc1	none
CCN(CC)c1nc(N)c2c(N)n(-c3ccccc3C)c(=S)c(C#N)c2c1C#N	FadD28 binding 8.3, GDH-TPI counter 44.0
O=S1(=O)CC(N2CCN(c3ccccn3)CC2)CN1C1CCCCC1 (stereo not drawn)	none (no result: Mtb bLac sens, Rv3671c inh, GDH-TPI counter, UGM FP inh)
Nc1ccc(C(=O)O)c(O)c1	FadD28 binding 16!
Cc1cc(=O)oc2c3c(cc(OCC(=O)Nc4ccc(CCO)cc4)c12)OC(C)(C)CC3	Mtb FBA inh 156.5
COc1cc(/C=N\Nc2nc3ccccc3o2)cc(OC)c1OC	GDH-TPI counter 34.2
Cc1ccc2oc(-c3ccco3)cc(=O)c2c1	GDH-TPI counter 31, Mtb FBA inh 123
C=C(C)Cn1c2ccc(NC(=O)NCCc3cccs3)cc2c(=O)n1C	Mtb FBA inh 181.9 (no result: Mtb bLac sens, Rv3671c inh, UGM FP inh)
CC(=O)Nc1ccc(S(=O)(=O)Nc2nc3ccccc3nc2N2CCc3ccccc3C2)cc1	none
COc1cc(OC)c(OC)cc1/C=N/NC(=O)CCc1c(C)n[nH]c1C	GDH-TPI counter 55.9
Cc1ccc(F)cc1C(=O)N1CCCC(C)(C(=O)NS(=O)(=O)C2CC2)C1 (stereo not drawn)	none (no result: Mtb bLac sens, Rv3671c inh, UGM FP inh)
O=C(N/N=C/c1c(O)n(-c2cccc3ccccc23)c(=O)[nH]c1=O)c1ccncc1	GDH-TPI counter 43
CCOC(=O)C1(Cc2ccccc2)CCCN(C(=O)c2cnn(CC)c2)C1 (stereo not drawn)	none
CC(=O)Nc1cnc(-c2ccccc2C(F)(F)F)cn1	none (no result: Mtb bLac sens, Rv3671c inh, UGM FP inh)
CCOCCCn1c(=NC(=O)c2cccs2)c(C#N)cc2c(=O)n3ccccc3nc21	Mtb FBA inh active, UGM FP inh 15.9
COc1ccccc1OCCNC(=O)c1ccc2c(c1)CCC2	none
CN(C)CCNc1oc(-c2ccccc2F)nc1C#N	Mtb FBA inh 145
CC(C)C(=O)c1ccc(O)c(O)c1	GDH-TPI counter 37.7
COc1ccc(C=CC(=O)c2ccc3cc(OC)c(OC)cc3c2)cc1OC	GDH-TPI counter 31.0 (no result: Mtb bLac sens, Rv3671c inh, UGM FP inh)
O=C(c1cccn2c(=O)c3ccccc3nc12)N1CCN(Cc2ccc3c(c2)OCO3)CC1	none (no result: UGM FP inh)
COc1cc(OC)cc(C(=O)NCC(=O)OCc2cc(=O)oc3cc(OC)ccc23)c1	none
COc1ccc(C(=O)/C=C/c2ccc3c(c2)OCCO3)cc1	GDH-TPI counter 36.0
COc1cccc(NC(=O)N2CCCC2C(=O)NCc2ccco2)c1 (stereo not drawn)	none
Cc1cccc(N2CCN(S(=O)(=O)c3c(C)noc3/C=C/N(C)C)CC2)c1C	none
COc1ccc(/C=N/NC(=S)Nc2cccc(C(=O)O)c2)cc1	none
COc1ccc(C2=NNC(c3ccco3)=Nc3ccc(F)cc32)cc1	none
CCN(CC)CCN(C(=O)c1cc2c(ccc3ccccc32)oc1=O)c1nc2cc3c(cc2s1)OCCO3	Mtb FBA inh active
COc1cc(/C=N/Nc2ccc(C(=O)O)cc2)ccc1O	GDH-TPI counter 33.1
Cc1cc2n(c(=O)c1C#N)CCCN2c1ccccc1	GDH-TPI counter 58.2
NS(=O)(=O)c1ccc(N2N=C(c3ccccc3)CC2c2ccccc2Br)cc1 (stereo not drawn)	Mtb FBA inh active (no result: Mtb bLac sens, Rv3671c inh, UGM FP inh)
O=C(CSc1ccc(Cl)cc1)Nc1ccc(C2SCCS2)cc1	none
COc1cc(OC)c(C(=O)/C=C/c2ccc(OCc3ccccc3)c(OC)c2)c(OC)c1	none (no result: Rv3671c inh)

From PubChem
